Assay results: PubChem BioAssay (NCATS)
Active and inactive are the calls of the source. How the calls were made is not given here.

Tested on: HIV-1 nucleocapsid protein NCp7 (binding to TG oligonucleotide)
Experiment: HIV Nucleocapsid (AID 346);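 further: potency is for inhibitors that block NC binding and lower polarization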
Details: HIV-1 NC / fluorescein-TGTGTGTG probe, fluorescence polarization
Method: NCGC Assay Overview: HIV-1 nucleocapsid protein (HIV-1 NC) is a small (6.5 kDa) basic zinc-finger protein which participates in packaging of viral genomic RNA. The spacing and metal-chelating residues (3 Cys, 1 His) of the Cys-X2-Cys-X4-His-X4-Cys Zn fingers are conserved among all known retroviruses (J. Med. Chem. 1998, 41, 1371-1381). HIV-1 NC was assayed for its binding to the consensus sequence single-stranded 5'-TGTGTGTG. […] High salt was included to increase the stringency of binding and inhibitor screen. Reducing agents and zinc were present to stabilize the nucleocapsid zinc-finger protein.
NCGC Assay Protocol Summary: Buffer. Hepes pH 7.5, 250mM NaCl, 1uM ZnCl2. 0.004% polyethylene glycol 20000. TCEP (100 uM) and 2-Mercaptoethanol (5 mM), added fresh the day of the experiment. Reagents/Controls. 10 nM TG4xF only in columns 3 and 4 as negative control. 10 nM TG4xF/100 nM HIV-1 NC in columns 1, 2, 5-48. Titration of control compound NSC-13778 (from 20 mM, then 1:2) pin-transferred to column 2. Assay Steps. Two uL of reagents were dispensed to 1536-well Kalypsys black plates. The plates were centrifuged for 1 min at 1000 rpm. Compounds and controls (20 nL) were transferred via Kalypsys PinTool. The plates were incubated for 1 hr at room temperature, and then read on ViewLux (Perkin-Elmer). High-throughput CCD imager using fluorescein polarization filter set and 45 seconds exposure time.
Potency means the concentration at half of the fitted maximal effect.

SMILES | Potency
COc1ccccc1CNc1ccnc(-c2ccc3c(c2)OCO3)n1 | > 20 µM (inactive)
COc1ccc(C(=O)N2CCC3(CCN(C)CC3)CC2)cc1 | > 20 µM (inactive)
c1ncc(-c2ccc3c(c2)OCO3)c(NCCc2cnc[nH]2)n1 | > 20 µM (inactive)
COCCn1c(=O)cnc2cnc(N3CCOCC3)nc21 | > 20 µM (inactive)
COCC(=O)N1CCC2(CC1)CCN(c1ccncc1)CC2 | > 20 µM (inactive)
COc1ccc(-n2c(=O)c(C)nc3cnc(N4CCNCC4)nc32)cc1 | > 20 µM (inactive)
O=c1c(-c2cccs2)nc2cnc(Oc3ccccc3)nc2n1C1CC1 | > 20 µM (inactive)
FC(F)(F)c1ccccc1-c1cc(NCc2cccnc2)ncn1 | > 20 µM (inactive)
Cc1noc(C)c1-c1nccc(N(C)Cc2ccco2)n1 | > 20 µM (inactive)
COc1ccc(-c2nc3cnc(N4CCNCC4)nc3n(C)c2=O)cc1 | > 20 µM (inactive)
Cn1cc(-c2nc3cnc(OCc4ccccc4)nc3n(CCC#N)c2=O)c2ccccc21 | > 20 µM (inactive)
COc1cccc(-c2ccc3ncnc(NCCNC(C)=O)c3c2)c1 | > 20 µM (inactive)
O=C(Nc1ccccc1)N1CCC2(CC1)CCN(S(=O)(=O)c1ccccc1)CC2 | > 20 µM (inactive)
O=C(Nc1ccccc1)N1CC[C@@]2(CCCN(C(=O)c3cccc(F)c3)C2)C1 | > 20 µM (inactive)
CN(C)Cc1ccccc1-c1cncnc1NCc1cccs1 | > 20 µM (inactive)
COc1ccc(-c2nc3cnc(OC)nc3n(-c3ccc(OC)cc3)c2=O)cc1 | > 20 µM (inactive)
O=c1c(-c2cccc(Cl)c2)nc2cncnc2n1Cc1ccc(F)cc1 | > 20 µM (inactive)
COc1ccc(NC(=O)N2CC3(CCN(C(=O)c4cccn4C)CC3)C2)cc1 | > 20 µM (inactive)
COCCn1c(=O)c(-c2ccc(F)cc2)nc2cnc(N3CCOCC3)nc21 | > 20 µM (inactive)
CN(C)c1ccc(-c2ccc3ncnc(NC4CC4)c3c2)cc1 | > 20 µM (inactive)

SMILES | Potency
CN(C)c1ccc(-c2ccc3ncnc(N4CCNCC4)c3c2)cc1 | > 20 µM (inactive)
Cc1nc2cnc(N3CCNCC3)nc2n(CCc2ccccc2)c1=O | > 4 µM (inactive)
CN1CCN(c2cc(-c3ccoc3)ncn2)CC1 | > 20 µM (inactive)
COc1ccc(C(=O)N2CCC3(CCCN(CC(C)C)C3)CC2)cc1 | > 20 µM (inactive)
COc1ccc(-n2c(=O)c(-c3ccc(Cl)cc3)nc3cnc(N4CCOCC4)nc32)cc1 | > 20 µM (inactive)
N#Cc1cccc(-c2nc(NCc3ccccc3)c3ccccc3n2)c1 | > 20 µM (inactive)
COc1ccc(-n2c(=O)c(-c3cn(C)c4ccccc34)nc3cnc(OC)nc32)cc1 | > 20 µM (inactive)
Cc1cnc(CNc2nc(-c3ccc(N(C)C)cc3)nc3ccccc23)cn1 | > 20 µM (inactive)
COc1ccc(Oc2ncc3nc(C)c(=O)n(Cc4cccc(OC)c4)c3n2)cc1 | > 20 µM (inactive)
COc1ccccc1CN1CCC2(CC1)CCN(C(=O)c1c(C)noc1C)CC2 | > 20 µM (inactive)
CS(=O)(=O)Nc1cccc(-c2ccc3ncnc(NCc4cccs4)c3c2)c1 | > 20 µM (inactive)
O=S(=O)(c1ccccc1)N1CCC2(CCCN(c3ccccn3)C2)CC1 | > 4 µM (inactive)
COc1cccc(Cn2c(=O)c(-c3cc(F)cc(F)c3)nc3cnc(N4CCNCC4)nc32)c1 | > 20 µM (inactive)
CS(=O)(=O)Nc1cccc(-c2ccc3ncnc(Nc4ccc(F)cc4)c3c2)c1 | > 20 µM (inactive)
CC(=O)NCCNc1ncnc2ccc(-c3c(C)noc3C)cc12 | > 20 µM (inactive)
COc1ccc(-c2nc3cnc(N4CCN(C)CC4)nc3n(Cc3cccc(OC)c3)c2=O)cc1 | > 20 µM (inactive)
Cc1cnc(CNc2nc(-c3ccccc3C)nc3ccccc23)cn1 | > 20 µM (inactive)
N#CCCn1c(=O)cnc2cnc(N3CCOCC3)nc21 | > 20 µM (inactive)
O=c1c(-c2ccccc2)nc2cnc(N3CCOCC3)nc2n1CCc1ccccc1 | > 20 µM (inactive)
O=c1cnc2cnc(Oc3ccccc3)nc2n1C[C@H]1CCCO1 | > 20 µM (inactive)
